Sampled rows, rich in hits. Any-hit rate of the full collection: about 14%.
USP28 inh: human USP28 deubiquitinase inhibition; Q96RU2; purified USP28, Ub-rhodamine cleavage fluorescence, 30 min; inhibition, % at 25 µM; actives 3% (n = 47,000)
USP10 block: inhibitors of human USP10 deubiquitinase; Q14694; purified USP10, Ub-rhodamine fluorescence, 60 min; inhibition, % at 20 µM; actives 1.1% (n = 47,000)
USP8 block: inhibitors of human USP8 deubiquitinase. P40818. AID 1645853. actives 4.2% (n = 47,000). purified USP8, Ub-rhodamine cleavage fluorescence, 30 min. inhibition, % at 20 µM
USP17 inh: blocks human USP17 ubiquitin-rhodamine cleavage | actives 6.5% (n = 47,000) | purified USP17, Ub-rhodamine cleavage fluorescence, 3 h | inhibition, % at 50 µM
USP30 inh: blocks human USP30 ubiquitin-rhodamine cleavage; purified USP30, Ub-rhodamine cleavage fluorescence; actives 5.3% (n = 47,000); Q70CQ3; inhibition, % at 25 µM; AID 1645860
A number is an active result; – = inactive; · = no result given. No stated cut-off is given here; in the data, active means inhibition above about 30%; inactive means the rest.

SMILES | USP28 inh | USP10 block | USP8 block | USP17 inh | USP30 inh
N#C/C(=C\c1ccc(C(F)(F)F)cc1)c1c[nH]c2ccccc12 | – | – | – | 32 | –
Nc1c(C(=O)NCCc2ccccc2)nnn1-c1ccc(F)cc1 | – | – | – | 61 | –
CC(=O)c1cc(-c2ccccc2)n(CC(=O)Nc2ccc(C)cn2)c1C | – | – | – | – | –
Clc1ccc2c(NCc3cccs3)ncnc2c1 | 34 | – | – | – | –
CCn1c(=O)n(CC(=O)Nc2ccc3c(c2)OCO3)c(=O)c2ccccc21 | – | – | – | – | –
Cc1cc(C)cc(N(CCC(=O)Nc2ccc(N3CCOCC3)cc2)S(=O)(=O)c2ccc(Cl)cc2)c1 | – | – | 32 | 32 | 41
CCCCN(c1ccccc1)S(=O)(=O)c1ccc(N2CCCCS2(=O)=O)cc1 | – | – | – | – | –
Cc1cc2nc(C)c(C/C=C/c3ccccc3)c(=O)n2[nH]1 | – | – | – | – | 35.3
O=C(Nc1ccc2c(c1)OCO2)c1cc(-c2ccncc2)nc2ccccc12 | – | – | 35 | – | –
c1ccc2oc(-c3cn[nH]c3)nc2c1 | – | – | – | – | 30.7
COC(=O)C12Oc3cc4c(c(O)c3C(O)=C1C(=O)CCC2O)C1C=CC2(C4)C(=O)c3cc(C)cc(O)c3C(O)=C2C1=O (centres undefined) | – | – | – | 48 | –
O=C(Nc1nc2c(s1)CCC2C(=O)NCc1ccncc1)c1ccc(F)cc1 (centres undefined) | – | – | – | – | –
CN1C[C@@H]2C[C@H](NC(=O)Nc3ccc(F)cc3)CN2Cc2ccccc21 | – | – | – | – | –
O=C(NCc1ccc2c(c1)OCO2)c1ccc(C2SCC(=O)N2Cc2ccco2)cc1 (centres undefined) | – | – | 35.8 | 56.3 | –
COc1ccc(C)cc1NC(=O)/C=C/c1ccc(F)cc1 | – | – | – | – | –
Cc1ccc(NC(=O)c2cc(=O)n(C)c3c2c(=O)n(C)c(=O)n3C)cc1C | – | – | – | 43.6 | –
Cc1ccc(CNC(=O)[C@H](C)NC(=O)N2CCn3c2nc2ccccc23)cc1 | 47 | – | – | 65 | 80
CSc1ccccc1C(=O)Nc1nc(-c2ccncc2)cs1 | – | – | – | 55 | 34
COC(=O)c1ccc(N2CCN(C(=O)c3ccccc3)CC2)c(NC(=O)COc2ccccc2Cl)c1 | – | – | – | 39.2 | 33.0
Cc1cc(C)cc(C(=O)NCCn2ncc3c(N4CCCCC4)ncnc32)c1 | – | – | – | – | –
Cc1ncccc1OC1CCC2CN(C(=O)C(C)C)CC21 (centres undefined) | – | – | – | – | –
O=C(Cc1ccc(-c2ccccc2)cc1)NCc1nnnn1-c1ccccc1 | – | – | – | – | –
CCN(CC)S(=O)(=O)c1ccc(OC)c(Nc2nc(-c3ccccc3)nc3ccccc23)c1 | – | – | – | 39.0 | –
COc1cccc(OCC(=O)NCC(c2ccc3c(c2)CCCN3C)N2CCOCC2)c1 (centres undefined) | – | – | – | · | –
Clc1ccc(-c2noc(-c3cnccn3)n2)cc1 | – | – | – | – | 30.6
SMILES | USP28 inh | USP10 block | USP8 block | USP17 inh | USP30 inh
Cc1ccc(-c2nc3nc(C)cc(N4CCCCC4C)n3n2)cc1 (centres undefined) | – | – | – | – | –
Cc1ccc2nnc(-c3ccccc3)c(C(=O)N3CCN(c4ccccn4)CC3)c2c1 | – | – | – | 50.3 | –
O=C(COC(=O)c1cccc([N+](=O)[O-])c1)Nc1cccc(Oc2ccccc2)c1 | – | – | – | – | 32
COc1cc(OC)cc(C(=O)N2CCC(C(=O)Nc3ccc4c(c3)OCCO4)CC2)c1 | 49.3 | – | – | – | –
CC(C)(C)c1cc(C(=O)N2CCC(O)(CN3CCCC3)C2)n[nH]1 (centres undefined) | – | – | – | – | –
O=C(Cn1nnc(-c2ccc(CN3CCOCC3)cc2)n1)N1CCCCC1 | – | – | – | – | –
O=C1CC(C(=O)Nc2ccc3c(c2)OCO3)N=C(Nc2ccccc2)N1 (centres undefined) | – | – | – | – | –
COc1cc(CN2CCC(C(=O)NC(c3ccccc3)c3cnccn3)CC2)cc(OC)c1 (centres undefined) | – | – | – | – | –
O=C(CCC1CCCC1)N1CCN(C(=O)c2ccccc2F)CC1 | – | – | – | – | –
